# Values joined by “and” are separate entries in the source; they are usually repeats but may differ in a detail not shown here. Equal values may be shown once. Active and inactive are the calls of the source. How the source made its calls: active means hit-call score of the fitted dose curve at least 0.9, where 1 is the maximum; inactive means score below 0.9.
# Assay: BSK_LPS_SRB: Viability Assessment in the BioMAP Diversity Plus: LPS Assay (AID 2283079);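 further: measured one day after compound addition; fitted in both directions against DMSO so loss or gain of signal counts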
# Conditions: primary human HUVEC with PBMC
# Method: BSK_LPS is a cell-based, multiplexed-readout assay that uses umbilical vein endothelium and peripheral blood mononuclear cells, a human vascular primary cell co-culture, with measurements taken at 24 hours after chemical dosing in a 96-well plate.BSK_LPS_SRB is an assay component measured in the BSK_LPS assay. It measures 0.1% sulforhodamine related to cell death using Sulforhodamine staining technology.Data from the assay component BSK_LPS_SRB was analyzed into 1 assay endpoint. This assay endpoint, BSK_LPS_SRB, was analyzed with bidirectional fitting relative to DMSO as the negative control and baseline of activity. Using a type of viability reporter, gain or loss-of-signal activity can be used to understand changes in the signaling. Furthermore, this assay endpoint can be referred to as a primary readout, because this assay has produced multiple assay endpoints where this one serves a signaling function. To generalize the intended target to other relatable targets, this assay endpoint is annotated to the cell morphology intended target family, where the subfamily is cell conformation.
# The levels of cell surface (or secreted, indicated by the prefix "s") biomarker endpoints were measured by ELISA. Overt cytotoxicity to cells in confluent adherent cultures (all systems other than the BT system) was assessed by measuring total protein levels using sulforhodamine B (SRB) staining in parallel cultures at the time of biomarker measurements, indicated as SRB endpoints. For proliferation assays for adherent cell types, individual cell types are cultured at sub-confluence and relative cell numbers quantified by SRB staining at time points optimized for each system (48 h: 3C and CASM3C systems; 72 h: BT and HDF3CGF systems; 96 h: SAg system). SRB was performed by staining cells with 0.1% SRB after fixation with 10% TCA and reading wells at 560 nm.Viability and proliferation of PBMC (T cells) was quantified by Alamar Blue reduction for the SAg and BT systems. For PBMC viability (referred to as PBMC Cytotoxicity within the assay endpoint names), cells were plated (75,000/well in a 96-well plate) and then chemical samples added for 1 h before addition of activators, SEB and TSST-1 (20 ng/mL final concentration each). Cells were incubated for 90 h. Then, Alamar Blue (20 uL/well) (Invitrogen, Cat DAL1100) was added for 6 h, and the plates were read with a fluorescence microplate reader at 546/580 nm (excitation/emission). For PBMC proliferation, cells were plated and activated as above but incubated for only 16 h prior to addition of Alamar Blue. Plates were read after 6 h.
SMILES,AC50,outcome
CCCCCCCCCCCCCCCC[N+](C)(C)CC,1.62 µM (active),–
O=C1CCCN1CCO,–,inactive
CCOC(=O)c1ccccc1C(=C1C=C(Br)C(=O)C(Br)=C1)c1cc(Br)c(O)c(Br)c1,20.6 µM (active) and 23.2 µM (active),–
CCOc1nc(F)cc2nc(S(=O)(=O)Nc3c(Cl)cccc3C(=O)OC)nn12,–,inactive
C=CC(=O)OCC(Br)CBr (stereo unspecified),31 µM (active),–
Nc1ccc(N)c(Cl)c1,25.9 µM (active) and 32.6 µM (active),–
CCCCC(CC)COCC1CO1 (stereo unspecified),–,inactive
S=C(NC1CCCCC1)NC1CCCCC1,–,inactive
C/C=C\C/C=C/CCCCCCCCOC(C)=O,–,inactive
c1ccc2c(c1)ccc1ncccc12,20 µM (active),–
c1ccc2c(c1)ccc1cc3c(ccc4ccccc43)cc12,–,inactive
COc1ccc2nc(N)sc2c1,–,inactive
CCCCC(CC)COC(=O)c1ccccc1O (stereo unspecified),–,inactive
C=CCOCC(O)CCl (stereo unspecified),–,inactive
CC(C)C(=O)C(C)C,–,inactive
O=C(Cl)c1cc(C(=O)Cl)cc(C(=O)Cl)c1,30.5 µM (active),–
CO[Si](OC)(OC)c1ccccc1,–,inactive
CC(C)(c1cc(Br)c(OCCO)c(Br)c1)c1cc(Br)c(OCCO)c(Br)c1,16.2 µM (active),–

SMILES,AC50,outcome
CC1OC1C1CCC2(C)OC2C1 (stereo unspecified),–,inactive
O=C(Nc1ccccc1SSc1ccccc1NC(=O)c1ccccc1)c1ccccc1,5.31 µM (active),–
CN1C(=O)N(C)C(O)C1O (stereo unspecified),–,inactive
CCCCC/C=C\C/C=C\CCCCCCCC(=O)OC,–,inactive
C=C[Si](OC(C)=O)(OC(C)=O)OC(C)=O,–,inactive
CCO[Si](C)(OCC)OCC,–,inactive
COCc1c(C(C)C)nc(C(C)C)c(/C=C/[C@@H](O)C[C@@H](O)CC(=O)O)c1-c1ccc(F)cc1,0.023 µM (active),–
C=CCOc1c(Br)cc(Br)cc1Br,–,inactive
O=Nc1ccc(O)cc1,–,inactive
C=CC=CC=CCCCCC,–,inactive
N#[N+]c1ccc2c(S(=O)(=O)[O-])cccc2c1O,–,inactive
O=c1c2ccccc2oc2ccccc12,–,inactive
CCO[Si](CCCN=C=O)(OCC)OCC,–,inactive
CCCCNc1ccc(NCCCC)c2c1C(=O)c1ccccc1C2=O,–,inactive
c1ccc(-c2ccccn2)nc1,–,inactive
CCCCCCCCc1ccc(Nc2ccc(CCCCCCCC)cc2)cc1,–,inactive
C#CC1(O)CC[C@H]2[C@@H]3CCC4=CCCC[C@@H]4[C@H]3CC[C@@]21C (stereo partly specified),20 µM (active),–
O=C(c1ccc(O)cc1)c1ccc(O)cc1O,–,inactive

# — PubChem BioAssay (EPA / NIEHS)
